Assay results reported in PubChem BioAssay (Tox21).
Results filed as inconclusive are left out. Values without a mark were called inactive. Calls of active or inactive are those of the source. The call rests on the fitted dose curve; in most records, active means well fitted cell-killing curve with a large enough effect in the repeat runs (not every such curve was filed as active); inconclusive means weak or mixed curves, or effect the other way; inactive means no such curve, though single readings can be large or run the other way.

experiment: qHTS assay to identify small molecule antagonists of the estrogen related receptor signaling pathway with the pleiotropic PPARgamma coactivator (PGC) from Tox21 10K library - cell viability counter screen (AID 1224840); conditions: PGC/ERR reporter cells viability, CellTiter-Fluor, 17.5 h; series mostly up to 92.4 µM; viability change, negative = cytotoxic: at the top concentration; further: nearly all actives have a fitted effect of over 40% in size
Description: National Center for Advancing Translational Sciences [NCATS]
NIH Chemical Genomics Center [NCGC]
U.S. Environmental Protection Agency [EPA]
National Institutes of Environmental Health Sciences [NIEHS]
National Toxicology Program [NTP]
U.S. Food and Drug Administration [FDA]
Estrogen related receptors (ERRs), the first orphan nuclear receptors discovered, play an important role in the control of cellular energy metabolism. ERRs are required for high-energy production in response to the environmental challenges. The pleiotropic PPARgamma coactivator (PGC) is a major partner of ERR and a key regulator in energy homeostasis. Together they have been implicated in the etiology of metabolic disorders such as Type 2 diabetes and metabolic syndrome. ERR-alpha was also identified as an adverse marker for breast cancer progression; ERR-alpha-positive tumors have a poor prognosis. To screen and to identify environmental compounds that perturb the ERR and PGC/ERR signaling pathways could provide valuable information for potential therapeutic or preventive measures in the treatment of metabolic disease. To differentiate true PGC/ERR antagonists or agonist from cytotoxic substances, the assay is multiplexed with cell viability assay.
Tox21 Assay Protocol Summary:
The PGC/ERR cells were dispensed at 2,000 cells/5 ul/well in 1536-well white plates using a Multidrop dispenser. After the assay plates were incubated at a 37 C/5% CO2 incubator for 6 hours, 23 nL of compounds dissolved in DMSO, positive and negative controls or DMSO only was transferred to the assay plate by a pin tool. The plates were incubated at 37 C for 17.5 hours. 1 ul/well of CellTiter-Fluor reagent was added into the assay plates using a Flying Reagent Dispenser. After 30-minute incubation at 37 C/5% CO2, the fluorescence intensity in the plates was measured using a ViewLux plate reader.
On the % scale 0 is the no-effect control and ±100 the full control effect; potency means the concentration at half of the fitted maximal effect.

| Structure (SMILES) | viability change, negative = cytotoxic | Potency |
| --- | --- | --- |
| CCn1c2ccccc2c2ccccc21 | -3.75% | – |
| Cc1ccc(S(=O)(=O)C(I)I)cc1 | – | 48.6 µM (active) |
| O=C(N[C@H](CO)[C@H](O)c1ccc([N+](=O)[O-])cc1)C(Cl)Cl | -3.51% | – |
| COCCC(=O)OC | 8.1% | – |
| Cn1c(=O)[nH]c2ncn(C)c2c1=O | 0.37% | – |
| C=C[Si](C)(C)Cl | 3.07% [at 8.39 µM] | – |
| NCc1ccco1 | -0.43% | – |
| O=C1CCCCCCCCCCCCCC1 | -1.39% | – |
| CCSCC | 4.18% | – |
| CCN(CCC#N)c1ccc(N=Nc2ccc([N+](=O)[O-])cc2)cc1 | -5.45% | – |
| Cc1cccc2c1ccc1ccccc12 | 0.139% | – |
| O=C1C=CC(=O)N1c1cccc(N2C(=O)C=CC2=O)c1 | – | 34.4 µM (active) |
| CC1(C)[C@H](C(=O)OCc2cccc(Oc3ccccc3)c2)[C@@H]1C=C(Cl)Cl | -0.633% | – |
| c1ccc(-c2ccccc2-c2ccccc2)cc1 | -0.212% | – |
| O=S(=O)(c1ccc(OCc2ccccc2)cc1)c1ccccc1O | -16.2% | – |
| CN1CCN(CCCN2c3ccccc3Sc3ccc(C(F)(F)F)cc32)CC1 | – | 29.8 µM (active) |
| CCc1c(C)cc(N)c(CC)c1N | 8.05% | – |
| C=CC(C)(C)O | 5.62% | – |
| O=C1OC(=O)c2cc(-c3ccc4c(c3)C(=O)OC4=O)ccc21 | 4.8% | – |
| [Cl][Eu]([Cl])[Cl] | 0.908% | – |

| Structure (SMILES) | viability change, negative = cytotoxic | Potency |
| --- | --- | --- |
| CN(C)CCOc1ccc(/C(=C(/CCCl)c2ccccc2)c2ccccc2)cc1 | – | 57.2 µM (active) |
| CCCCCCCCCCCCN1CCCC1=O | 0.185% | – |
| CC1=CC[C@@H](C(C)(C)O)CC1 | 2.19% | – |
| Cc1ccc2nc(-c3ccc(N)cc3)sc2c1S(=O)(=O)O | 12.7% [at 42.5 µM] | – |
| C=CC(=O)OCC(Br)CBr (stereo not given) | -5.48% | – |
| O=C(Cl)c1ccc(Cl)cc1Cl | -0.765% | – |
| c1ccc2cc3c4ccccc4c4ccccc4c3cc2c1 | -13.7% | – |
| O=C(O)CN(CCCN(CC(=O)O)CC(=O)O)CC(=O)O | -3.45% [at 19 µM] | – |
| CSc1ccc(O)cc1C | 0.608% | – |
| Cc1ccc2n[nH]nc2c1 | 8.06% | – |
| CN[C@H]1CC[C@@H](c2ccc(Cl)c(Cl)c2)c2ccc(S(N)(=O)=O)cc21 | – | 61.1 µM (active) |
| ClC(c1ccccc1)(c1ccccc1)c1ccccc1 | -1% | – |
| CCNc1nc(NC(C)(C)C)nc(OC)n1 | -17.8% | – |
| CCCCCCCCOC(=O)c1cc(O)c(O)c(O)c1 | – | 34.4 µM (active) |
| CCN(CC)c1ccc2c(c1)Oc1cc(N(CC)CC)ccc1C21OC(=O)c2ccccc21 | – | 8.41 µM (active) |
| C=CCc1cc(S(=O)(=O)c2ccc(O)c(CC=C)c2)ccc1O | -5.01% | – |
| CC/C(=C(/c1ccc(O)cc1)c1ccc(OCCN(C)C)cc1)c1ccccc1 | – | 32 µM (active) |
| CCC(O)CO (stereo not given) | 9.79% | – |
| CCCCCN=C(N)N/N=C/c1c[nH]c2ccc(OC)cc12 | – | 21.1 µM (active) |
| CCC(C)(C)c1ccc(CC(C)CN2C[C@@H](C)O[C@@H](C)C2)cc1 (stereo not given in full) | -11% [at 42.5 µM] | – |
